According to PubChem BioAssay (NCI):
Compounds without any hit were thinned out: in the full panel of roughly 83,000, 20% have a hit.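 Compound tested at a single concentration for 48 hours in 96-well plates; a percent growth value below 10 was scored as active.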 Calls of active or inactive are those of the source.

Experiments:
Test in all cases: NCI-60 one-dose screen, 48 h (100 = growth as untreated, 0 = no growth, -100 = all killed)
Settings in all cases: 10 µM unless noted
SR leukemia = tested on: SR leukemia
RPMI-8226 leukemia = tested on: RPMI-8226 leukemia
OVCAR-8 ovarian = tested on: OVCAR-8 ovarian
OVCAR-5 ovarian = tested on: OVCAR-5 ovarian
OVCAR-4 ovarian = tested on: OVCAR-4 ovarian
SK-OV-3 ovarian = tested on: SK-OV-3 ovarian
IGROV1 ovarian = tested on: IGROV1 ovarian
OVCAR-3 ovarian = tested on: OVCAR-3 ovarian
HS 578T breast = tested on: HS 578T breast
NCI/ADR-RES ovarian = tested on: NCI/ADR-RES ovarian

Measured: growth

O=C(CSc1nnc(-c2cnccn2)n1-c1ccccc1)c1ccc(Cl)cc1
inactive: SR leukemia 90.8% | RPMI-8226 leukemia 92% | OVCAR-8 ovarian 100% | OVCAR-5 ovarian 96.9% | OVCAR-4 ovarian 105% | SK-OV-3 ovarian 108% | IGROV1 ovarian 106% | OVCAR-3 ovarian 98.3% | HS 578T breast 104% | NCI/ADR-RES ovarian 104%

COc1ccc(OC)c(-c2nc(SCC(=O)c3ccc(C#N)cc3)[nH]c(=O)c2C#N)c1
inactive: SR leukemia 97.3% | RPMI-8226 leukemia 114% | OVCAR-8 ovarian 99.3% | OVCAR-5 ovarian 89.5% | OVCAR-4 ovarian 106% | SK-OV-3 ovarian 78% | IGROV1 ovarian 96.4% | OVCAR-3 ovarian 89.4% | HS 578T breast 102% | NCI/ADR-RES ovarian 97.4%

COC(=O)c1c(C)nc(C)c2c1C(=O)C(Br)=C(NCc1ccccc1)C2=O
active: OVCAR-8 ovarian 4.6% | OVCAR-4 ovarian -57.3% | OVCAR-3 ovarian -12.7% | NCI/ADR-RES ovarian 3.37%
inactive: SR leukemia 27% | RPMI-8226 leukemia 41.1% | OVCAR-5 ovarian 61.5% | SK-OV-3 ovarian 109% | IGROV1 ovarian 18% | HS 578T breast 76%

COc1cc(-c2cncn2-c2ccc(-c3nc4ccc(F)cc4s3)cc2)ccc1F
inactive: SR leukemia 73% | RPMI-8226 leukemia 53.6% | OVCAR-8 ovarian 78.1% | OVCAR-5 ovarian 75.7% | OVCAR-4 ovarian 85.6% | SK-OV-3 ovarian 106% | IGROV1 ovarian 52.8% | OVCAR-3 ovarian 97.5% | HS 578T breast 97.4% | NCI/ADR-RES ovarian 80.3%

CCOC(=O)n1ccn(C)c1=S
inactive: SR leukemia 94.2% | RPMI-8226 leukemia 103% | OVCAR-8 ovarian 105% | OVCAR-5 ovarian 102% | OVCAR-4 ovarian 110% | SK-OV-3 ovarian 85.3% | IGROV1 ovarian 110% | OVCAR-3 ovarian 106% | HS 578T breast 132% | NCI/ADR-RES ovarian 107%

CCOC(=O)NC(C)C
inactive: SR leukemia 112% | RPMI-8226 leukemia 113% | OVCAR-8 ovarian 103% | OVCAR-5 ovarian 90.5% | OVCAR-4 ovarian 107% | SK-OV-3 ovarian 117% | IGROV1 ovarian 91.2% | OVCAR-3 ovarian 112% | HS 578T breast 111% | NCI/ADR-RES ovarian 93.5%

CCOC(=O)c1c(NC(=O)c2cccc(C(F)(F)F)c2)sc2c(CN(C)C)c(O)ccc12
active: SR leukemia -2.46% | RPMI-8226 leukemia -17.3%
inactive: OVCAR-8 ovarian 82.1% | OVCAR-5 ovarian 89.5% | OVCAR-4 ovarian 91.1% | SK-OV-3 ovarian 101% | IGROV1 ovarian 83.1% | OVCAR-3 ovarian 98.5% | HS 578T breast 89.8% | NCI/ADR-RES ovarian 79%

COc1cc(OC)c(/C=C/C(=O)c2c(OC)cccc2OC)c(OC)c1
inactive: SR leukemia 23.3% | RPMI-8226 leukemia 16.7% | OVCAR-8 ovarian 24.2% | OVCAR-4 ovarian 68.4% | SK-OV-3 ovarian 21.7% | HS 578T breast 88.7%
active: OVCAR-5 ovarian 4.82% | IGROV1 ovarian -1.35% | OVCAR-3 ovarian -42.2% | NCI/ADR-RES ovarian -22.1%

Nc1nc2ccccc2c2c1S(=O)(=O)c1ccc(Cl)cc1C2=O
inactive: OVCAR-5 ovarian 13.9% | SK-OV-3 ovarian 58.6% | IGROV1 ovarian 27.6% | NCI/ADR-RES ovarian 24.8%
active: SR leukemia 3.3% | RPMI-8226 leukemia -15.1% | OVCAR-8 ovarian 8.43% | OVCAR-4 ovarian 7.52% | OVCAR-3 ovarian -12.5% | HS 578T breast 6.88%

COc1cccc(/C=C2\COc3ccc(O)c(O)c3C2=O)c1
inactive: SR leukemia 12.6% | OVCAR-8 ovarian 10.7% | OVCAR-4 ovarian 26.9% | SK-OV-3 ovarian 86.2% | HS 578T breast 20.4%
active: RPMI-8226 leukemia -7.52% | OVCAR-5 ovarian -2.7% | IGROV1 ovarian -31.1% | OVCAR-3 ovarian -28.3% | NCI/ADR-RES ovarian 2.6%

CSc1nc2ncc([N+](=O)[O-])c(=O)n2[nH]1
inactive: SR leukemia 107% | RPMI-8226 leukemia 107% | OVCAR-8 ovarian 104% | OVCAR-5 ovarian 106% | OVCAR-4 ovarian 102% | SK-OV-3 ovarian 113% | IGROV1 ovarian 105% | OVCAR-3 ovarian 113% | HS 578T breast 103% | NCI/ADR-RES ovarian 101%

COc1cc2nc3cc([N+](=O)[O-])ccc3c(NCCNCC(C)O)c2cc1OC (stereo not given)
inactive: SK-OV-3 ovarian 20.8% | NCI/ADR-RES ovarian 75.1%
active: SR leukemia -17.9% | RPMI-8226 leukemia -13% | OVCAR-8 ovarian -8.18% | OVCAR-5 ovarian 5.11% | OVCAR-4 ovarian -32.4% | IGROV1 ovarian -16.5% | OVCAR-3 ovarian -35.9% | HS 578T breast -1.12%

O=c1c2cccc3c(N4CCCC4)ccc(c32)c2nc3ccccc3n12
inactive: SR leukemia 20.2% | RPMI-8226 leukemia 75.7% | OVCAR-8 ovarian 66% | OVCAR-5 ovarian 106% | OVCAR-4 ovarian 78.8% | SK-OV-3 ovarian 79.1% | IGROV1 ovarian 57.1% | OVCAR-3 ovarian 98.2% | HS 578T breast 67.2% | NCI/ADR-RES ovarian 83%

Nc1ncnc2c1c(-c1cccc(Cl)c1)nn2CC(=O)N1CCOCC1
inactive: SR leukemia 116% | RPMI-8226 leukemia 108% | OVCAR-8 ovarian 102% | OVCAR-5 ovarian 101% | OVCAR-4 ovarian 96.6% | SK-OV-3 ovarian 109% | IGROV1 ovarian 99.2% | OVCAR-3 ovarian 106% | HS 578T breast 103% | NCI/ADR-RES ovarian 103%

COc1ccc2c(c1)CC[C@H](O)/C2=C/c1cc(OC)c(OC)c(OC)c1
active: SR leukemia -5.45% | OVCAR-3 ovarian -18.3% | NCI/ADR-RES ovarian 6.93%
inactive: RPMI-8226 leukemia 34.3% | OVCAR-8 ovarian 16.1% | OVCAR-5 ovarian 61% | OVCAR-4 ovarian 41.1% | SK-OV-3 ovarian 13.9% | IGROV1 ovarian 27.8% | HS 578T breast 33.3%

Cc1cccc(CNc2c3ccccc3nc3ccccc23)c1
active: SR leukemia -2.88% | RPMI-8226 leukemia -20.4%
inactive: OVCAR-8 ovarian 20.3% | OVCAR-5 ovarian 35.8% | OVCAR-4 ovarian 27.9% | SK-OV-3 ovarian 45.3% | IGROV1 ovarian 19.5% | OVCAR-3 ovarian 30.8% | HS 578T breast 30.3% | NCI/ADR-RES ovarian 25.7%

c1cc2c(ccc3[nH]c(-c4ccc5[nH]ncc5c4)c4c(c32)CCCC4)n1
inactive: RPMI-8226 leukemia 45.8% | OVCAR-8 ovarian 64.4% | OVCAR-5 ovarian 80.4% | OVCAR-4 ovarian 80.7% | SK-OV-3 ovarian 63.4% | IGROV1 ovarian 67.6% | OVCAR-3 ovarian 72.5% | HS 578T breast 75.7% | NCI/ADR-RES ovarian 83.2%
active: SR leukemia -7.05%

Cn1cc(-c2csc(-c3c[nH]c4ccccc34)n2)c2cnccc21
inactive: OVCAR-8 ovarian 18.2% | OVCAR-5 ovarian 75.4% | OVCAR-4 ovarian 14.3% | SK-OV-3 ovarian 85.3% | IGROV1 ovarian 47.3% | HS 578T breast 88.3% | NCI/ADR-RES ovarian 35.9%
active: SR leukemia -7.21% | RPMI-8226 leukemia -28% | OVCAR-3 ovarian -59.8%

OB1OCc2cc(/C=C/c3cccc(C(F)(F)F)c3)ccc21
active: SR leukemia -1.55% | OVCAR-4 ovarian -12.9% | OVCAR-3 ovarian -27.3%
inactive: RPMI-8226 leukemia 15.7% | OVCAR-8 ovarian 10.8% | OVCAR-5 ovarian 37.6% | SK-OV-3 ovarian 15.9% | IGROV1 ovarian 16.8% | HS 578T breast 23.3% | NCI/ADR-RES ovarian 15.2%

O=C(/C=C/c1cccc(Cl)c1)c1ccc(Nc2nc(Nc3ccc(F)cc3)nc(Nc3ccc(Cl)cc3)n2)cc1
inactive: SR leukemia 75.6% | OVCAR-8 ovarian 92.8% | OVCAR-5 ovarian 98% | OVCAR-4 ovarian 111% | SK-OV-3 ovarian 131% | IGROV1 ovarian 113% | OVCAR-3 ovarian 130% | HS 578T breast 110% | NCI/ADR-RES ovarian 100%
active: RPMI-8226 leukemia 5.94%

Clc1ccc2c(NC3CCC(N4CCOCC4)CC3)ccnc2c1 (stereo not given)
inactive: SR leukemia 55.2% | RPMI-8226 leukemia 58.2% | OVCAR-8 ovarian 69.1% | OVCAR-5 ovarian 105% | OVCAR-4 ovarian 56.7% | SK-OV-3 ovarian 81.5% | IGROV1 ovarian 131% | OVCAR-3 ovarian 92.7% | HS 578T breast 83.8% | NCI/ADR-RES ovarian 77.2%

Cc1ccc(NC(=O)Cn2cc(CN3CCN(c4ccnc5cc(Cl)ccc45)CC3)nn2)cc1
inactive: SR leukemia 60.2% | RPMI-8226 leukemia 64.7% | OVCAR-8 ovarian 89.8% | OVCAR-5 ovarian 95.5% | OVCAR-4 ovarian 76.6% | SK-OV-3 ovarian 68.4% | IGROV1 ovarian 91.1% | OVCAR-3 ovarian 91.3% | HS 578T breast 83.2% | NCI/ADR-RES ovarian 89.1%

O=C(C[C@]1(O)C(=O)Nc2ccccc21)c1cccc(C(F)(F)F)c1
inactive: SR leukemia 96.7% | RPMI-8226 leukemia 88.7% | OVCAR-8 ovarian 95.1% | OVCAR-5 ovarian 81.4% | OVCAR-4 ovarian 91.3% | SK-OV-3 ovarian 75.8% | IGROV1 ovarian 67.6% | OVCAR-3 ovarian 77.9% | HS 578T breast 90.3% | NCI/ADR-RES ovarian 94.7%

CC(=O)Oc1ccc(/C(=C(\C)c2ccc(Cl)cc2)c2ccc(OCCN3CCCCC3)cc2)cc1
active: SR leukemia -27.3% | RPMI-8226 leukemia 9.5%
inactive: OVCAR-8 ovarian 57.1% | OVCAR-5 ovarian 75.1% | OVCAR-4 ovarian 57.1% | SK-OV-3 ovarian 54.6% | IGROV1 ovarian 61.8% | OVCAR-3 ovarian 66.7% | HS 578T breast 52.9% | NCI/ADR-RES ovarian 50%

CCCC/C(CC)=N\NS(=O)(=O)c1ccc([N+](=O)[O-])cc1
inactive: SR leukemia 97.5% | RPMI-8226 leukemia 101% | OVCAR-8 ovarian 100% | OVCAR-5 ovarian 94.6% | OVCAR-4 ovarian 100% | SK-OV-3 ovarian 95.9% | IGROV1 ovarian 105% | OVCAR-3 ovarian 107% | HS 578T breast 103% | NCI/ADR-RES ovarian 104%

NC(=O)c1cccc(-n2ccc3cc(NC(=O)c4ccc(N5CCOCC5)c(C(F)(F)F)c4)ccc32)n1
inactive: SR leukemia 26.5% | RPMI-8226 leukemia 12.2% | OVCAR-8 ovarian 31.9% | OVCAR-5 ovarian 70.1% | OVCAR-4 ovarian 47% | SK-OV-3 ovarian 43.3% | IGROV1 ovarian 74.8% | OVCAR-3 ovarian 48.7% | HS 578T breast 14% | NCI/ADR-RES ovarian 66.1%
